Data as given in PubChem BioAssay (NCI).
The panel holds about 83,000 compounds, 20% with a hit somewhere; the sample as a whole holds those more often.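 48-hour exposure, single concentration, 96-well plates; percent growth endpoint where 0 means no net growth. Active: below 10.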 Unmarked numbers belong to inactive results. Activity calls are given as the source filed them.

Legend:
Assay in all cases: NCI-60 one-dose screen, 48 h (100 = growth as untreated, 0 = no growth, -100 = all killed)
Settings in all cases: 10 µM unless noted
SR leukemia = system: SR leukemia
RPMI-8226 leukemia = system: RPMI-8226 leukemia
OVCAR-8 ovarian = system: OVCAR-8 ovarian
OVCAR-5 ovarian = system: OVCAR-5 ovarian
OVCAR-4 ovarian = system: OVCAR-4 ovarian
SK-OV-3 ovarian = system: SK-OV-3 ovarian
IGROV1 ovarian = system: IGROV1 ovarian
OVCAR-3 ovarian = system: OVCAR-3 ovarian
HS 578T breast = system: HS 578T breast
NCI/ADR-RES ovarian = system: NCI/ADR-RES ovarian
T-47D breast = system: T-47D breast
BT-549 breast = system: BT-549 breast
MDA-MB-435 melanoma = system: MDA-MB-435 melanoma
SW-620 colon = system: SW-620 colon
MCF7 breast = system: MCF7 breast
HCT-116 colon = system: HCT-116 colon
HCC-2998 colon = system: HCC-2998 colon
KM12 colon = system: KM12 colon

Structure (SMILES)	growth (SR leukemia)	growth (RPMI-8226 leukemia)	growth (OVCAR-8 ovarian)	growth (OVCAR-5 ovarian)	growth (OVCAR-4 ovarian)	growth (SK-OV-3 ovarian)	growth (IGROV1 ovarian)	growth (OVCAR-3 ovarian)	growth (HS 578T breast)	growth (NCI/ADR-RES ovarian)	growth (T-47D breast)	growth (BT-549 breast)	growth (MDA-MB-435 melanoma)	growth (SW-620 colon)	growth (MCF7 breast)	growth (HCT-116 colon)	growth (HCC-2998 colon)	growth (KM12 colon)
CC1(C)CC[C@]2(C(=O)O)CC[C@]3(C)C(=CC[C@@H]4[C@@]5(C)C[C@@H](Cc6cn([C@@H]7O[C@H](CO)[C@@H](O)[C@H](O)[C@H]7O)nn6)[C@H](O)C(C)(C)[C@@H]5CC[C@]43C)[C@@H]2C1	94.7%	103%	98.7%	102%	96.6%	89%	108%	104%	96.8%	105%	94.2%	101%	104%	102%	91.4%	96.4%	104%	104%
O=C(OC[C@@H]1CO1)c1cccc2c(=O)c3ccccc3[nH]c12	9.87% (active)	-11.7% (active)	-56% (active)	-21.4% (active)	-27% (active)	-38.5% (active)	-13.7% (active)	-25.7% (active)	-21.5% (active)	-16.3% (active)	-9.67% (active)	-31.6% (active)	-81.7% (active)	-24.7% (active)	0.0356% (active)	2.66% (active)	-66.2% (active)	-65.5% (active)
COc1ccc2nc(SCC(=O)Nc3ccccc3C)[nH]c2c1	89.5%	90.1%	94.2%	99.6%	95.2%	105%	103%	107%	90.9%	99%	84.2%	97.6%	97%	99.4%	90.7%	98.9%	106%	101%
C=C(c1ccc(C(=O)O)cn1)c1cc2c(cc1C)C(C)(C)CCC2(C)C	82.7%	66.5%	83.7%	121%	85.2%	75.5%	98.9%	87.6%	69.5%	83.6%	81.5%	86.4%	92.6%	117%	65.6%	82.3%	126%	86.1%
Clc1ccc(-c2cn3ccsc3n2)c(Cl)c1Cl	49.9%	67.5%	95.7%	88.5%	74.1%	118%	77.2%	93.3%	84.3%	99.6%	31.7%	86.3%	96.6%	96.8%	0.866% (active)	91.7%	92.5%	98.1%
C=CCCC(=O)N1C=CC(=O)[C@H](O)[C@@H]1/C=C/c1ccccc1	43.8% [100 µM]	54.2% [100 µM]	37% [100 µM]	62.2% [100 µM]	55.4% [100 µM]	39.2% [100 µM]	51% [100 µM]	30.3% [100 µM]	87.6% [100 µM]	19.8% [100 µM]	39.7% [100 µM]	59.6% [100 µM]	59.6% [100 µM]	40.6% [100 µM]	19.3% [100 µM]	18.5% [100 µM]	42.5% [100 µM]	33.3% [100 µM]
O=C(CN1C(=O)NC2NC(=O)NC21)N/N=C/c1ccc(Cl)cc1Cl (stereo not drawn)	109%	104%	109%	105%	103%	102%	103%	104%	103%	104%	110%	98.9%	102%	104%	98%	101%	110%	105%
O=P(O)(O)OCC1OC(n2cnc3c(NCc4ccccc4)ncnc32)C(O)C1O (stereo not drawn)	41.7%	29.5%	11.5%	57.7%	25.5%	9.33% (active)	1.31% (active)	-66.7% (active)	28.2%	29.7%	22.1%	-18.8% (active)	25.4%	24.5%	27.6%	7.45% (active)	29.9%	80.7%
CCOc1ccc(NC(=O)c2cc(OC)c(OC)c(OC)c2)cc1	24.7%	27%	49.5%	94%	65%	40.6%	53.1%	-3.43% (active)	26.8%	11.5%	37.2%	44.5%	-10.9% (active)	31.6%	20.8%	18%	55.5%	22.8%
COc1ccc(C(c2cc(OC)c(OC)c(OC)c2)N2CCN(Cc3ccccc3)CC2)cc1 (stereo not drawn)	16.1%	84.1%	92.6%	84.7%	97%	66.2%	63%	69%	59.1%	61.6%	75.1%	92.4%	-32.2% (active)	43.6%	47.7%	56.7%	91.9%	40.6%
C[Se]C(=O)CC1=C2C=C(F)C=CC2/C(=C\c2ccc(S(C)=O)cc2)C1C (stereo not drawn)	22.5%	-23.9% (active)	-66.1% (active)	17.6%	26.7%	6.54% (active)	21.3%	-7.75% (active)	2.31% (active)	2.59% (active)	48.7%	-89.8% (active)	-25.9% (active)	4.55% (active)	15.5%	7.49% (active)	68.9%	50.1%
COc1cc2c3c(n(CCCCNCCCn4c5c(c6cc(OC)c(OC)cc6c4=O)C(=O)c4cc6c(cc4-5)OCO6)c(=O)c2cc1OC)-c1cc2c(cc1C3=O)OCO2	66.6%	105%	101%	98.6%	102%	96.3%	95%	98.7%	104%	98.6%	88.7%	106%	105%	95.2%	93.6%	93.9%	105%	93.8%
C=C(CN1CC=CCC1)[C@@H]1CC[C@]2(CO)CC[C@]3(C)[C@H](CC[C@@H]4[C@@]5(C)CC[C@H](O)C(C)(C)[C@@H]5CC[C@]43C)[C@@H]12	76.9%	88%	101%	109%	92.8%	107%	107%	102%	95.3%	90.1%	87.6%	105%	105%	106%	88.7%	94.4%	116%	107%
O=C1N[C@@H]2[C@@H](O)[C@@H](O)[C@H](O)C[C@H]2c2cc3c(c(O)c21)OCCO3	-2.37% (active)	-28% (active)	-13.8% (active)	3% (active)	-8.78% (active)	-10.9% (active)	-16.7% (active)	-13% (active)	-9.44% (active)	-0.441% (active)	-15.8% (active)	-17.5% (active)	1.45% (active)	4.85% (active)	-13.3% (active)	-3.3% (active)	-46.2% (active)	-2.6% (active)
COc1cc(C(=O)c2c(N)ncn2-c2ccccc2)cc(OC)c1OC	122%	136%	101%	102%	101%	95.4%	88.1%	99.2%	98.5%	82.5%	101%	98.8%	43.8%	88.1%	87.1%	90.3%	99.6%	72.4%
CCCCCCCCNc1cc2c3c(c1)CCCN3CCC2	26%	12.3%	15.8%	17.6%	35.2%	10.7%	29.7%	4.22% (active)	23.3%	70.7%	13.4%	20%	9.1% (active)	9.22% (active)	24.3%	5.39% (active)	11.8%	5.45% (active)
